SSB-PriA inh: inhibitors of Klebsiella pneumoniae PriA binding to SSB C-terminal tail. AlphaScreen SSBct-PriA binding, biotinylated peptide. inhibition, % at 33 µM. hit rate 0.6% among 430,000. AID 1272365; in the data active = inhibition mostly above about 37%, no sharp cut-off; inactive = mostly below about 20%
MazF activator: increases E. coli MazEF RNase cleavage of RNA. hit rate 0.32% among 350,000. activation, % at 20 µM. FAM/BHQ RNA-DNA oligo cleavage fluorescence, 5 h; in the data active = activation above about 50%
Target sequence (P0AE70 whole entry, looked up): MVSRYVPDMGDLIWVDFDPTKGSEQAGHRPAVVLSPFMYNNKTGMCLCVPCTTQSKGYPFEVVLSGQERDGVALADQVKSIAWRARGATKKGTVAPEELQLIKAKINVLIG
BoNT-F LC inh: blocks Botulinum neurotoxin F light chain protease. Multiplex microsphere protease cleavage assay, flow cytometry. inhibition, % at 10 µM. hit rate 0.22% among 360,000; in the data active = inhibition above about 35%, passing the limit was not always enough; inconclusive = no clear call, values can overlap the other calls
Autofluor counter: counter-screen for toxin protease inhibitors: compound fluorescence | compound autofluorescence counterscreen, microsphere flow cytometry; hits give high values | fluorescence intensity (test concentration not listed) | hit rate 3.1% among 360,000; in the data active = fluorescence intensity above about 16000; inconclusive = no clear call, values can overlap the other calls
Anthrax LF prot: inhibitors of Bacillus anthracis lethal factor protease; hit rate 0.12% among 360,000; AID 588501; multiplex microsphere protease cleavage assay, LF; inhibition, % at 10 µM
BoNT-A LC inh2: blocks Botulinum neurotoxin A light chain protease; multiplex microsphere protease substrate cleavage, flow cytometry; inhibition, % at 10 µM; hit rate 0.17% among 360,000
Each line names hits and unclear results; the compound was inactive in the other large screens. Only some compounds are listed: those with a hit (about 3.3% of all), similar ones and a draw of the others. Cut-off read from the data, not from the text of the source, unless noted: active = inhibition above about 30%; inconclusive = no clear call, values can overlap the other calls; inactive = below that.

Cc1cc(C(=O)CCl)c(C)n1CCc1ccc(F)cc1	none
Cc1cccc(CCN=c2c([N+](=O)[O-])nn(-c3ccccc3)n2O)c1	SSB-PriA inh 40
Cc1ccc(SCC(=O)O/N=C(\N)c2ccc([N+](=O)[O-])cc2)cc1	Autofluor counter 22162
FC(F)(F)c1cccc(CN2CCCCCC2)c1	Autofluor counter 24319
CC(C)(C)OC(=O)NCCCCCc1nnc(SCC(N)=O)o1	none
COc1ccccc1OC(=O)Cc1cccc2ccccc12	none
Cn1nc(N2CCCC(C(=O)N3CCc4ccccc43)C2)ccc1=O (configuration not stated)	none (no result: MazF activator, BoNT-F LC inh, Autofluor counter, Anthrax LF prot, BoNT-A LC inh2)
COc1ccc(-c2nnn(CC(=O)N(CC(=O)NC3CCCC3)Cc3cccs3)n2)cc1OC	Autofluor counter 24334
O=C1C[C@H](c2noc(-c3ccccn3)n2)CN1CCc1ccccc1	none (no result: MazF activator, BoNT-F LC inh, Autofluor counter, Anthrax LF prot, BoNT-A LC inh2)
CCOC(=O)c1sc(NC(=O)c2ccc(N3CCCC3)nn2)nc1C	none (no result: MazF activator, BoNT-F LC inh, Autofluor counter, Anthrax LF prot, BoNT-A LC inh2)
O=C(CCCc1nc(-c2ccc(Cl)cc2)no1)N1CCOCC1	none
CC(C)(C)P(=O)(CO)c1ccccc1 (configuration not stated)	Autofluor counter 19072
O=[N+]([O-])c1ccccc1N1CCN(c2ccc([N+](=O)[O-])c3cccnc23)CC1	SSB-PriA inh 75 (no result: MazF activator, BoNT-F LC inh, Autofluor counter, Anthrax LF prot, BoNT-A LC inh2)
O=S(=O)(Nc1cccnc1Cl)c1ccc2c(c1)OCCO2	Autofluor counter 16615, BoNT-A LC inh2 inconclusive
O=S(=O)(c1ccc2c(c1)OCCO2)N1CCC(CSc2ccccn2)CC1	none (no result: MazF activator, BoNT-F LC inh, Autofluor counter, Anthrax LF prot, BoNT-A LC inh2)
COc1ccc(Cc2nnc(C3CCN(C(=O)Nc4ccc(OC)cc4)CC3)s2)cc1	none (no result: MazF activator, BoNT-F LC inh, Autofluor counter, Anthrax LF prot, BoNT-A LC inh2)
Cc1cc(C(=O)CSc2nnc(N)s2)c(C)n1CCc1ccc(F)cc1	none
Cc1c(N=Cc2ccc(-c3ccc(Cl)cc3)o2)c(=O)n(-c2ccccc2)n1C	none
Fc1ccc(CSc2nc3ccccc3[nH]2)c2ccccc12	MazF activator 54
CCn1cc(C(=O)NCc2ccc3c(c2)OCO3)c(=O)c2cc(S(=O)(=O)N3CCOCC3)ccc21	Autofluor counter 21213, BoNT-A LC inh2 inconclusive
O=S(=O)(NCCOc1ccccc1)c1ccc(Cl)s1	none (no result: MazF activator, BoNT-F LC inh, Autofluor counter, Anthrax LF prot, BoNT-A LC inh2)
CCOC(=O)C1CCN(Cc2ccc(OC)cc2OC)CC1	none
O=C(Nc1ccc2cn[nH]c2c1)C1CN(C(=O)COc2ccccc2F)C1	none (no result: MazF activator, BoNT-F LC inh, Autofluor counter, Anthrax LF prot, BoNT-A LC inh2)
O=C(c1ccccc1-c1nc(-c2ccccc2)no1)N1CCOCC1	Autofluor counter 18009
COCC(=O)NCCn1ncc2c(=O)n(Cc3ccc([N+](=O)[O-])cc3)cnc21	none (no result: MazF activator, BoNT-F LC inh, Autofluor counter, Anthrax LF prot, BoNT-A LC inh2)
CCN(CC)S(=O)(=O)c1ccc2nc(SC)sc2c1	Autofluor counter 18930
CN1CCN(c2ccc(-c3ccc(NC(=O)Nc4ccccc4Cl)cc3)nn2)CC1	none (no result: MazF activator, BoNT-F LC inh, Autofluor counter, Anthrax LF prot, BoNT-A LC inh2)
CCSc1cccc(C(=O)Nc2ccc(OC)cc2[N+](=O)[O-])c1	SSB-PriA inh 51.0 (no result: MazF activator, BoNT-F LC inh, Autofluor counter, Anthrax LF prot, BoNT-A LC inh2)
Cc1cc(C(=O)N2CCC(CSc3ccccn3)CC2)c(C)o1	none (no result: MazF activator, BoNT-F LC inh, Autofluor counter, Anthrax LF prot, BoNT-A LC inh2)
COc1ccc(N(CC(=O)Nc2ccc(OC)c(Cl)c2)S(=O)(=O)c2c(C)noc2C)cc1	Autofluor counter 20070
CCCOC(=O)c1ccc(NC(=O)c2ccoc2C)cc1	none
COc1ccc(C[C@H]2CN3C(=NC[C@@H]3Cc3ccc(O)cc3)N2CCNC(=O)c2ccc(C)c(Br)c2)cc1	SSB-PriA inh 42
Fc1ccc2c(c1)C(c1ccc(N3CCOCC3)cc1)=NNC(c1cccs1)=N2	SSB-PriA inh 40, Autofluor counter 19055, BoNT-A LC inh2 inconclusive
CCCCNC(=O)c1sc2nc(C)cc(COC)c2c1-n1cccc1	Autofluor counter 16799
COc1ccc(C(=O)N2CCN(c3nnnn3-c3ccccc3)CC2)cc1OC	Autofluor counter 23177
CC(=O)NC12CC3CC(CC(CC(=O)O)(C3)C1)C2	Autofluor counter 21352
COc1ccc(NC(C)=O)cc1NC(=O)Cc1cc(-c2cccs2)on1	none (no result: MazF activator, BoNT-F LC inh, Autofluor counter, Anthrax LF prot, BoNT-A LC inh2)
CC(=O)NCCn1c(SCC(=O)c2ccccc2)nc2ccccc2c1=O	Autofluor counter 23027 (no result: SSB-PriA inh)
CC(C)(C)c1cc(C(=O)N2CCN(c3nnnn3-c3ccccc3)CC2)cc(C(C)(C)C)c1	none (no result: MazF activator, BoNT-F LC inh, Autofluor counter, Anthrax LF prot, BoNT-A LC inh2)
N#CC1=C(N)SC(N)=C(C#N)C1C1C=CCCC1 (configuration not stated)	Autofluor counter 19353
CSCC[C@H](NC(=O)OC(C)(C)C)c1nnc(SCC(=O)N(C)C)o1	none
Cc1ccccc1NC(=O)NCC#CCN1CCCC1	none (no result: MazF activator, BoNT-F LC inh, Autofluor counter, Anthrax LF prot, BoNT-A LC inh2)
COCC(C)NC(=O)c1ccc(N(C)C)cc1 (configuration not stated)	Autofluor counter 17509
O=C(C1CCN(c2ccc([N+](=O)[O-])c3cccnc23)CC1)N1CCCCCC1	none (no result: MazF activator, BoNT-F LC inh, Autofluor counter, Anthrax LF prot, BoNT-A LC inh2)
CC(=O)Cn1c(-c2nnco2)cc2ccccc21	none (no result: MazF activator, BoNT-F LC inh, Autofluor counter, Anthrax LF prot, BoNT-A LC inh2)
COc1ccc(CN(CCN(C)C)Cc2ccccc2)c(OC)c1	Autofluor counter 20994
CN(CC(=O)NCc1ccco1)S(=O)(=O)c1ccc2c(c1)n(C)c(=O)c(=O)n2C	Autofluor counter 24204
COC(=O)N1CCc2ccccc2C1C(=O)Nc1cccc(-c2csc(C)n2)c1 (configuration not stated)	none (no result: MazF activator, BoNT-F LC inh, Autofluor counter, Anthrax LF prot, BoNT-A LC inh2)
O=C(NC(C(=O)Nc1nccs1)C12CC3CC(CC(C3)C1)C2)c1ccc(Cl)cc1 (configuration not stated)	none (no result: MazF activator, BoNT-F LC inh, Autofluor counter, Anthrax LF prot, BoNT-A LC inh2)
Cc1cnn(C(=O)c2oc3ccccc3c2C)c1	Autofluor counter 22067
CCCCOc1ccccc1NC(=O)CSc1nnnn1C(C)(C)C	Autofluor counter 17476
CCOC(=O)Nc1nc(-c2ccccc2)c(C(=O)c2ccccc2)s1	none
CN(C)C(CNC(=O)C(=O)Nc1ccc2c(c1)N(S(C)(=O)=O)CCC2)c1ccc2c(c1)CCO2 (configuration not stated)	none (no result: MazF activator, BoNT-F LC inh, Autofluor counter, Anthrax LF prot, BoNT-A LC inh2)
O=C1C2C3C=CC(C3)C2C(=O)N1CN(Cc1ccccc1)CN1C(=O)C2C3C=CC(C3)C2C1=O (configuration not stated)	Autofluor counter 16805
CCCOc1cccc(-c2cc(C(=O)NNC(=S)NCC)c3ccccc3n2)c1	Autofluor counter 24056
O=C(Cn1nc(-n2ccc3ccccc32)ccc1=O)Nc1ccc(F)c(C(F)(F)F)c1	none (no result: MazF activator, BoNT-F LC inh, Autofluor counter, Anthrax LF prot, BoNT-A LC inh2)
Cc1cc2ncn(-c3ncnc4scc(-c5ccccc5)c34)c2cc1C	Autofluor counter 24244, BoNT-A LC inh2 inconclusive
Nc1c(-c2cccs2)cnn1-c1nc(-c2ccc(F)cc2)cs1	none
COc1ccc(C(=O)c2sc3nc(C)cc(-c4cccs4)c3c2N)cc1OC	BoNT-F LC inh 47, Anthrax LF prot 49, BoNT-A LC inh2 71
COc1ccc(-c2cc(N3CCC(C(=O)Nc4nc5c(s4)CCCC5)CC3)ncn2)cc1	none (no result: MazF activator, BoNT-F LC inh, Autofluor counter, Anthrax LF prot, BoNT-A LC inh2)
COc1ccccc1OCC(=O)Nc1ccc(Cl)cc1C(=O)c1ccccc1	Autofluor counter 23660
CC1Cc2ccccc2N1CC(=O)Nc1cccc(S(N)(=O)=O)c1 (configuration not stated)	none
COc1cccc(C(=O)Oc2c(CN3CCOCC3)cc(Cl)c3cccnc23)c1	Autofluor counter 22802
CCCCC(=O)Nc1ccc(C(=O)Nc2nnc(COC)s2)cc1	Autofluor counter 21834
COc1cccc(NC(=O)CSc2cccc3cccnc23)c1	none (no result: MazF activator, BoNT-F LC inh, Autofluor counter, Anthrax LF prot, BoNT-A LC inh2)
CCC(C)NC(=O)c1ccccc1SC (configuration not stated)	none
COc1ccc(Cc2nnc(SCC(=O)N3CCCCC3)o2)cc1	SSB-PriA inh 53
